Assay outcomes deposited in PubChem by Broad Institute.
Shown is part of a subset that was picked to be rich in hits.
Tg IFNy HTS – inhibitors of Toxoplasma gondii growth with IFN-gamma | Toxoplasma gondii growth in IFN-gamma-treated host cells; hits give low values | activity change, negative = inhibition, % (concentration not given with the values) | hit rate 3.8% among 69,000; in the data active = activity change below about -70%, passing the limit was not always enough;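 also: host cells are HeLa cells infected with Toxoplasma gondii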
* hit, by the source's call.

SMILES | Tg IFNy HTS
CC(=O)N[C@@H](CSC/C=C(\C)CC/C=C(\C)CCC=C(C)C)C(=O)O | -21.7
CC1=C(C(=O)NCCN(CC(C)C)CC(C)C)C2(CCN(S(C)(=O)=O)CC2)OC1=O | 15.9
COc1ccc(CNc2nc(-c3ccc(OC)cc3)nc3ccccc23)cc1 | -42.1
CCc1ccc(CNC(=O)Cn2ncc3c(N4CCCCC4)ncnc32)cc1 | 167.9
OC(CCN1CCCC1)(c1ccccc1)C1CCCCC1 (centres undefined) | -41.6
N#Cc1cc(Br)c(OCc2c(F)cccc2Cl)c(Br)c1 | -78.0*
Cc1ccc(NC(=O)C(=O)NCCc2sc(-c3ccccc3)nc2C)cc1 | -3.3
CN1CCC(N(CCc2ccccc2)C(=O)c2cnc(N3CCCCC3)nc2)CC1 | -89.6*
CC(c1ccccc1)n1c(SCC(=O)O)nnc1C1CCOCC1 (centres undefined) | 8.4
OC(CSc1cccs1)CN1CCN(C(c2ccccc2)c2ccccc2)CC1 (centres undefined) | -94.1*
COc1ccc2nc(NCCCNC(=S)Nc3ccccc3)c(C#N)cc2c1 | -61.7
Cc1ccc(C2=NC3(CCN(CC(=O)Nc4ccccc4Cl)CC3)NC2=O)cc1C | 41.7
O=C(c1cncc(-c2ccc3c(c2)OCO3)n1)N1CCOCC1 | 12.3
C[C@H]1[C@H](C)CC[C@]2(C(=O)O)CC[C@]3(C)C(=CCC4[C@@]5(C)C[C@@H](O)[C@H](O)[C@@](C)(CO)C5CC[C@]43C)[C@H]12 (some centres undefined) | 23.2
COc1ccc(OC)c(CNC(=O)c2nc(Nc3cccc(C)c3)c3ccccc3n2)c1 | -74.1*
Cc1c(C(=O)NCCCN2C(C)CCCC2C)oc2ccc3c(c12)C(O)CC1(CCCCC1)O3 (centres undefined) | -56.2
Cc1cnc(N2CCC3(CC(N(C)Cc4ccccn4)CO3)C2)nc1 (centres undefined) | 11.5
COc1cccc(-c2nccc(C3CCCN3C(=O)c3ccc4ncccc4c3)n2)c1 (centres undefined) | 27.8
CCOc1ccccc1CNC(=O)c1nc(N2CCOCC2)c2ccccc2n1 | -66.5
CCCn1ccnc1-c1nccn1Cc1ccccc1-n1cncn1 | -25.8
O=C(c1cncc(-c2ccnc3[nH]ccc23)n1)N1CCCCC1 | -33.4
Cc1ncn(C23CC4CC(CC(C(=O)NC(c5ccc(F)cc5)C(C)C)(C4)C2)C3)n1 (centres undefined) | -8.5
Cc1ccc2[nH]c(=O)cc(C(=O)N3C[C@@H]4C5CCC(CC5)[C@@H]4C3)c2c1 | 11.8
Cc1ccc(CNC(=O)c2c(O)c3ccccc3[nH]c2=O)o1 | 182.4
O=C1C(=O)N(Cc2ccc(Cl)c(Cl)c2)c2ccccc21 | 20.2
SMILES | Tg IFNy HTS
Cc1cccc(CN2CCCC3(CCN(c4cncnc4)C3=O)C2)n1 (centres undefined) | -2.8
Cc1onc(-c2c(F)cccc2Cl)c1-c1nnc(-c2ccc(C(F)(F)F)cc2)o1 | -98.9*
Cc1cc(S(=O)(=O)O)c2c(C)ccc(C(C)C)cc1-2 | -0.6
O=C(CC1COCCN1)N1CCCN(C2Cc3ccccc3C2)CC1 (centres undefined) | 7.8
CC(C)n1ccnc1CN(C)Cc1cnn(-c2ccc(F)cc2)c1 | -8.9
COc1cccc(-c2cn[nH]c2C2CCN(C(=O)CCn3cncn3)CC2)c1 | 1.8
Cc1oc(-c2ccccc2)nc1Cn1nnc(-c2nc(-c3ccc(F)c(Cl)c3)no2)c1C | 2.4
Cc1cc(CN(C)CC(=O)NCCc2cccc(Cl)c2)n[nH]1 | -0.1
Cc1cccn2cc(CNC(=O)CCC(=O)Nc3ccccc3C(C)(C)C)nc12 | -18.5
CCCS(=O)(=O)Nc1ccc(F)c(C(=O)c2c[nH]c3ncc(-c4ccc(Cl)cc4)cc23)c1F | -78.6*
Cn1c(-c2ccc(Cl)cc2)cs/c1=N\C(=S)NCCc1ccccc1 | -57.0
Cc1oc(-c2ccc(C(=O)NC3CCCCCCC3)cc2)nc1CN1CCc2ccccc21 | -25.2
COC1C2CCC1N(S(=O)(=O)c1cccs1)C2 (centres undefined) | -76.6*
COc1nc(N)nc2c1ncn2[C@@H]1O[C@H](CO)[C@@H](O)[C@@H]1O | 14.4
CCOc1cccc(C(=O)Nc2ccc(N3CCN(C(=O)c4ccco4)CC3)cc2)c1 | -86.4*
COc1ccc(-c2nc(CCNC(=O)c3ccccc3F)cs2)cc1 | 412.4
CCC1CCCCN1C(=O)CCNc1c(-c2cccc(C)c2)nc2cnccn12 (centres undefined) | 173.8
COc1ccc(S(=O)(=O)N(C)C[C@H]2OCCCC[C@@H](C)Oc3ccc(NC(=O)Cc4ccccc4)cc3C(=O)N([C@@H](C)CO)C[C@H]2C)cc1 | -101.9*
CCN1C(=O)N(Cc2cccc(OC)c2)C(=O)C12CCN(CC(c1ccccc1)c1ccccc1)CC2 | 9.1
Fc1ccc(N2CCCN(Cc3ccc4nonc4c3)CC2)cc1 | 30.1
O=C(O)C1(Cc2ccc(-c3cccnc3)cc2)CCNCC1 | 6.6
Cc1ccc2nc(SCC(=O)Nc3ccccc3Cl)[nH]c2c1 | 2.8
CCC1CCCCN1CCCNC(=O)C1=C(C)C(=O)OC12CCN(C(C)=O)CC2 (centres undefined) | 52.5
COc1ccc(S(=O)(=O)NCc2nc(-c3ccccc3)oc2C)cc1 | 19.6
COc1ccc2oc(=O)c(-c3cnc(Nc4ccccc4C)s3)cc2c1 | 21.1
Clc1ccc(CNc2nc(SCc3ccccc3Cl)nc3ccccc23)cc1 | 29.7
O=C(Cn1ncc2c(N3CCCCC3)ncnc21)Nc1cccc(Cl)c1 | -46.6
